Out of some 1,300 compounds screened, about 1,000 (77%) were called active. Roughly 7% stayed inconclusive and do not appear here. So high a share suggests a set chosen from earlier hits. The list shows a part of the results. A number with no mark means an inactive call. Calls come from the whole dose curve; as a rule, active = well fitted inhibition curve with a large enough effect; inconclusive = small, poorly fitted or top-dose-only effect; inactive = no such curve, though single readings can be large or run the other way.
% is set by controls: 0 for no effect and ±100 for the full control effect; potency is the fitted concentration of half-maximal effect.

The nature of this assay: qHTS of small molecules that selectively kill Giardia lamblia: Hit Validation.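 Note: viability measured as ATP content by luminescence so killing lowers signal; nearly all actives have a fitted effect of over 65% in size.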 Conditions: Giardia lamblia trophozoite viability, dose-response; series mostly up to 38.3 µM; activity change, negative = killing: at the top concentration. Summed up: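 Trophozoite viability was measured as ATP-dependent luminescence, read 15-30 min after reagent addition. Before that, parasites at 100 cells/well were exposed to compounds for 48 h, anaerobically, at 37 deg C.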
(In general: In qHTS, concentration-response curves come from the screen itself.)
For the compound `CCC(=O)Nc1nc(-c2cc([N+](=O)[O-])cs2)cs1`, the Potency was 1.3 µM (active).
Same read-out and setting: for `O=C(Nc1ccc(N2CCCCC2)cc1)c1ccc([N+](=O)[O-])o1` the value was 3.26 µM (active); for `O=C(CN1C(=O)c2ccccc2S1(=O)=O)c1ccc2c(c1)OCCCO2`, 1.03 µM (active).
In the case of `O=C(CCC(=O)Nc1ccc(Cl)cc1Cl)N/N=C/c1ccc([N+](=O)[O-])o1`, the Potency is 0.818 µM (active).
On the same count and under the same terms, the same measure for `COc1ccc(CCN=c2c([N+](=O)[O-])nn(-c3cccc(C)c3)n2O)cc1OC`: 5.16 µM (active).
With `CN=c1c([N+](=O)[O-])nn(-c2ccc3c(c2)OCCO3)n1O`, the Potency is 4.1 µM (active).
As to `O=[N+]([O-])c1ccc(N=NN(CCO)CCO)cc1`, the Potency was 3.26 µM (active).
For the compound `O=C(Nc1nc2c(F)cc(F)cc2s1)c1ccc([N+](=O)[O-])o1`, the Potency is 1.16 µM (active).
`Cc1c(NC(=O)c2ccc([N+](=O)[O-])o2)cccc1-c1nc2ncccc2o1`: the Potency was 0.918 µM (active).
In the case of `O=C(Nc1ncc([N+](=O)[O-])s1)c1ccc2c(c1)OCO2`, the Potency was 0.259 µM (active).
As to `O=[N+]([O-])c1ccc(CN2CCN(c3ccccc3)CC2)o1`, the Potency is 0.818 µM (active).
For `Cc1ccc(C2=NCCn3c2c2ccccc2[n+]3[O-])cc1`, the Potency was 0.146 µM (active).
Regarding `CSCCC(NS(=O)(=O)c1ccc2c(c1)OCCO2)C(=O)N(C)Cc1ccccc1F` (configuration not stated), the “activity change, negative = killing” value was -17%.
Take `CC(NC(=O)COc1cccnc1[N+](=O)[O-])c1ccc(F)cc1` (configuration not stated): the Potency is 5.79 µM (active).
`Cc1ccccc1N1CCN(Cc2ccc([N+](=O)[O-])o2)CC1`: the Potency is 1.16 µM (active).
For the compound `Cc1cc(O)ccc1N1C(=O)c2cccc3cc([N+](=O)[O-])cc(c23)C1=O`, the Potency is 2.9 µM (active).
As for `O=C(Nc1ccc2oc(-c3cccnc3)nc2c1)c1ccc([N+](=O)[O-])o1`, the Potency is 0.918 µM (active).
On to `NC(=O)CCCn1c(C(=O)c2ccc(Cl)cc2)c2ccc([N+](=O)[O-])cc2[n+]1[O-]`, for which the Potency was 1.16 µM (active).
The same measure, in the same setting: for `COc1ccc(-n2nc([N+](=O)[O-])c(=NCCc3ccc(OC)c(OC)c3)n2O)cc1` the value was 1.16 µM (active).
The same measure, in the same setting: for `O=[N+]([O-])c1cc(S(=O)(=O)Nc2cccc(Cl)c2)ccc1N/N=C/c1ccc(N2CCOCC2)cc1` the value was 6.5 µM (active); for `CC(=O)c1c(C)n([O-])c2cc(F)c(F)cc2[n+]1=O`, 4.1 µM (active).
Turning to `COC(=O)C1=C(C)N(C)C(=O)NC1c1ccc([N+](=O)[O-])o1` (configuration not stated), the Potency was 0.46 µM (active).
Regarding `O=C1CSC(c2ccc(F)cc2)N1c1c(F)cccc1F` (configuration not stated), the “activity change, negative = killing” value is -0.629%.
As for `Nc1nc2ccccc2n1/N=C/c1ccc([N+](=O)[O-])s1`, the Potency is 0.41 µM (active).
For `CC1CS(=O)(=O)CCN1N=Cc1ccc([N+](=O)[O-])o1` (configuration not stated), the Potency is 0.365 µM (active).
Turning to `CN(C)CCCN(C(=O)c1cc2cc([N+](=O)[O-])ccc2s1)c1nc2cc3c(cc2s1)OCCO3`, the Potency is 1.63 µM (active).
As for `O=C1C[C@@H](c2ccc(O[C@@H]3O[C@H](CO)[C@@H](O)[C@H](O)[C@H]3O)cc2)Oc2cc(O)ccc21`, the “activity change, negative = killing” value was -10.6%.
As to `CCOC(=O)CSc1ccc(C(=O)NCCCN2CCOCC2)cc1[N+](=O)[O-]`, the Potency is 18.3 µM (active).
Still for that read-out and setting: for `NCCCn1c(C(=O)c2ccc(Cl)cc2)c2ccc([N+](=O)[O-])cc2[n+]1[O-]` the value was 3.26 µM (active); for `COC(=O)c1sc(NC(=O)c2ccc(OC)cc2OC)nc1C`, 0.365 µM (active).
As for `COC(=O)c1c(NC(=O)c2ccc([N+](=O)[O-])o2)sc2c1CCN(C(C)C)C2`, the Potency was 0.818 µM (active).
For `Cc1cc(C(=O)N/N=C/c2ccc([N+](=O)[O-])s2)n[nH]1`, the Potency is 2.31 µM (active).
On the same count and under the same terms, the same measure for `O=[N+]([O-])c1ccc2c3n([n+]([O-])c2c1)CCN=C3c1ccc(Cl)cc1`: 4.1 µM (active); for `O=C(COc1cccnc1[N+](=O)[O-])c1c[nH]c2ccccc12`: 5.16 µM (active).
With `O=C(COc1ccccc1)N/N=C/c1ccc([N+](=O)[O-])o1`, the Potency was 0.46 µM (active).
On to `Cc1ccc(S(=O)(=O)Nc2ccc(C(OC(=O)c3ccccc3[N+](=O)[O-])(C(F)(F)F)C(F)(F)F)cc2)cc1`, for which the Potency was 3.65 µM (active).
Turning to `CC1C/C(=C/c2ccncc2)C(=O)/C(=C/c2ccncc2)C1` (configuration not stated), the Potency is 11.6 µM (active).
Regarding `O=C(Nc1nc(-c2cccs2)cs1)c1ccc([N+](=O)[O-])o1`, the Potency is 0.65 µM (active).
As for `CC(=O)NC(Cc1ccc(F)cc1)C(=O)NC1CCN(c2ncccc2[N+](=O)[O-])CC1` (configuration not stated), the Potency was 1.83 µM (active).
As to `CCn1c(=O)n(CC)c2cc(N)ccc21`, the “activity change, negative = killing” value is 16.7%.
For `O=C(Nc1ccccc1)Nc1ncc([N+](=O)[O-])s1`, the Potency is 4.1 µM (active).
Consider `Cc1ccc2nsnc2c1NC(=O)c1ccc([N+](=O)[O-])o1`, for which the Potency was 3.26 µM (active).
For the compound `CC(=O)c1c(C)[nH]c(C(=O)OCC(=O)Nc2cc(Cl)ccc2[N+](=O)[O-])c1C`, the Potency is 2.31 µM (active).
`COc1cc(C2C(C(=O)c3ccc(C)o3)=C(O)C(=O)N2c2cc(C)on2)ccc1OCc1ccccc1` (configuration not stated): the “activity change, negative = killing” value is -44.3%.
`CCN1C[C@@H]2[C@@H]3C(=O)N(C)C(=O)[C@@H]3[C@](C)(C1=O)N2C(=O)c1ccc(Cl)c(Cl)c1`: the “activity change, negative = killing” value was -11.8%.
Take `COc1ccccc1C1OC2=C(Nc3ccc([N+](=O)[O-])cc3N2)C1=O` (configuration not stated): the Potency is 3.65 µM (active).
On the same count and under the same terms, for `COc1cc2nc(N3CCN(c4cc(C)ccc4C)CC3)nc(N)c2cc1OC` the value was 4.1 µM (active).
For the compound `CC(C)(C)[C@H](N)C(=O)N[C@H]1CCC2C3CC=C4C[C@@H](O)CC[C@]4(C)C3CC[C@@]21C` (some centres not stated), the Potency was 2.9 µM (active).
On the same count and under the same terms, the same measure for `COc1ccc2nc(NC(=O)c3ccc([N+](=O)[O-])o3)sc2c1`: 0.918 µM (active); for `Cc1cc2ncn(/N=C/c3ccc([N+](=O)[O-])s3)c2cc1C`: 1.3 µM (active); for `O=C(Nc1ncccn1)c1ccc([N+](=O)[O-])o1`: 1.3 µM (active).
On to `COc1cc(N=c2c([N+](=O)[O-])nn(-c3ccc4c(c3)OCCO4)n2O)cc(OC)c1`, for which the Potency is 5.16 µM (active).
On the same count and under the same terms, the same measure for `Cn1c([N+](=O)[O-])cnc1N1CCN(c2nncs2)C1=O`: 0.365 µM (active); for `O=C(/C=C/c1cccnc1)/C=C/c1cccnc1`: 18.3 µM (active); for `NC(=O)c1c(NC(=O)c2ccc([N+](=O)[O-])o2)sc2c1CCCC2`: 0.65 µM (active).
As to `COc1ccc(C(=O)COC(=O)c2ccccc2NS(=O)(=O)c2ccc(O)c([N+](=O)[O-])c2)cc1`, the Potency was 1.45 µM (active).
On to `CCN(C(=O)N(CC)c1ccccc1)c1ccccc1`, for which the “activity change, negative = killing” value was -33.4%.

Values taken from PubChem BioAssay AID588397 (National Center for Advancing Translational Sciences (NCATS), 2011).
